# Measurements published in the supplement of paper PMC10646978.
# ± gives the standard deviation.
# How the values were obtained:
# Settings in all cases: modulator concentration 10 µM
# [1] = system: RAW-Dual (murine macrophage reporter line); assay: NF-kB reporter (SEAP) activity fold change vs agonist alone; higher = enhanced NF-kB activity
# Procedure, shortened: (§1)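 RAW-Dual murine macrophage reporter cells were seeded at 50 000 per well in 384-well plates and pre-incubated 1 hour at 37 °C with compound pin-transferred to 10 μM final. After 1 hour, a PRR agonist was added and cells incubated overnight. Supernatant NF-κB (SEAP, QUANTI-Blue, 620 nm absorbance) and IRF (Lucia luciferase, QUANTI-Luc, luminescence) signals were divided by the mean agonist-only control on the same plate to give fold change. Two replicate plates were averaged, with errors by propagation.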
# [2] = system: RAW-Dual (murine macrophage reporter line); assay: IRF reporter (Lucia luciferase) activity fold change vs agonist alone; higher = enhanced IRF activity
# Procedure, shortened: as §1
# [3] = system: RAW-Dual (murine macrophage reporter line); assay: viability score (confluency relative to resting cells, overnight) (fraction); higher = more viable, active = viable (0.7 or more)
# Procedure, shortened: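 In 384-well plates, RAW-Dual macrophages received compound at a final 10 μM overnight. Two confluency masks were then made with IncuCyte software from IncuCyte images of all imaged wells. The viability score is defined as confluency relative to resting cells. Passing the cutoff required both masks to lie above 70% of resting cells.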
# [4] = agonist: CpG ODN 1826 0.5 ug/mL
compound,measurement,setting,value
CCOC(=O)N1CCN(C(=O)C2CCN(Cc3ccc(C)o3)CC2)CC1,NF-kB reporter,[1]; [4],0.941 ± 0.15
same,NF-kB reporter,[1]; agonist: LPS 0.1 ug/mL,1.04 ± 0.089
same,NF-kB reporter,[1]; agonist: MPLA […],0.98 ± 0.08
same,IRF reporter,[2]; agonist: 3'3'-cGAMP 10 ug/mL,1.02 ± 0.051
same,IRF reporter,[2]; agonist: LPS 0.1 ug/mL,1.26 ± 0.3
same,IRF reporter,[2]; agonist: MPLA […],1.41 ± 0.3
same,viability score,[3],0.991 (active)
O=C(NCCOc1cccc2cccnc12)c1c(F)cccc1F,NF-kB reporter,[1]; [4],0.911 ± 0.088
same,NF-kB reporter,[1]; agonist: LPS 0.1 ug/mL,1.01 ± 0.13
same,NF-kB reporter,[1]; agonist: MPLA […],0.859 ± 0.049
same,IRF reporter,[2]; agonist: 3'3'-cGAMP 10 ug/mL,0.961 ± 0.048
same,IRF reporter,[2]; agonist: LPS 0.1 ug/mL,1.01 ± 0.1
same,IRF reporter,[2]; agonist: MPLA […],1.05 ± 0.31
same,viability score,[3],1.01 (active)
CC(C)Cc1ccc(C(C)C(=O)O)cc1.NCCCC[C@H](N)C(=O)O (stereo not drawn),NF-kB reporter,[1]; [4],1.11 ± 0.26
same,NF-kB reporter,[1]; agonist: LPS 0.1 ug/mL,0.97 ± 0.05
same,NF-kB reporter,[1]; agonist: MPLA […],0.963 ± 0.064
same,IRF reporter,[2]; agonist: 3'3'-cGAMP 10 ug/mL,0.903 ± 0.032
same,IRF reporter,[2]; agonist: LPS 0.1 ug/mL,1.47 ± 0.16
same,IRF reporter,[2]; agonist: MPLA […],1.41 ± 0.18
same,viability score,[3],0.536 (inactive)
COC(=O)c1ccc2c(c1)NC(=O)/C2=C(\Nc1ccc(N(C)C(=O)CN2CCN(C)CC2)cc1)c1ccccc1,NF-kB reporter,[1]; [4],1.34 ± 0.2
same,NF-kB reporter,[1]; agonist: LPS 0.1 ug/mL,1.18 ± 0.27
same,NF-kB reporter,[1]; agonist: MPLA […],1.02 ± 0.063
same,IRF reporter,[2]; agonist: 3'3'-cGAMP 10 ug/mL,0.325 ± 0.024
same,IRF reporter,[2]; agonist: LPS 0.1 ug/mL,0.851 ± 0.14
same,IRF reporter,[2]; agonist: MPLA […],0.474 ± 0.041
same,viability score,[3],0.998 (active)
O=S(=O)(Cc1ccccc1)c1nc2ccccc2n1Cc1ccc(Cl)cc1,NF-kB reporter,[1]; [4],0.661 ± 0.045
same,NF-kB reporter,[1]; agonist: LPS 0.1 ug/mL,1.1 ± 0.071
same,NF-kB reporter,[1]; agonist: MPLA […],0.978 ± 0.057
same,IRF reporter,[2]; agonist: 3'3'-cGAMP 10 ug/mL,1.32 ± 0.059
same,IRF reporter,[2]; agonist: LPS 0.1 ug/mL,1.35 ± 0.092
same,IRF reporter,[2]; agonist: MPLA […],1.36 ± 0.19
same,viability score,[3],0.965 (active)
Cn1cnc2c(F)c(Nc3ccc(Br)cc3F)c(C(=O)NOCCO)cc21,NF-kB reporter,[1]; [4],0.822 ± 0.071
same,NF-kB reporter,[1]; agonist: LPS 0.1 ug/mL,0.65 ± 0.052
same,NF-kB reporter,[1]; agonist: MPLA […],0.666 ± 0.04
same,IRF reporter,[2]; agonist: 3'3'-cGAMP 10 ug/mL,0.777 ± 0.045
same,IRF reporter,[2]; agonist: LPS 0.1 ug/mL,1.17 ± 0.23
same,IRF reporter,[2]; agonist: MPLA […],1.35 ± 0.45
same,viability score,[3],0.248 (inactive)
COc1ccc(OC)c(Nc2nc(-c3c(C)nc4ccccn34)cs2)c1,NF-kB reporter,[1]; [4],1.35 ± 0.22
same,NF-kB reporter,[1]; agonist: LPS 0.1 ug/mL,1.45 ± 0.12
same,NF-kB reporter,[1]; agonist: MPLA […],1.58 ± 0.13
same,IRF reporter,[2]; agonist: 3'3'-cGAMP 10 ug/mL,0.241 ± 0.0091
same,IRF reporter,[2]; agonist: LPS 0.1 ug/mL,1.25 ± 0.22
same,IRF reporter,[2]; agonist: MPLA […],1.53 ± 0.24
same,viability score,[3],0.967 (active)
C=CCn1c(=N)n(CC(O)c2ccco2)c2ccccc21.Cl (stereo not drawn),NF-kB reporter,[1]; [4],1.15 ± 0.13
same,NF-kB reporter,[1]; agonist: LPS 0.1 ug/mL,0.961 ± 0.1
same,NF-kB reporter,[1]; agonist: MPLA […],1.21 ± 0.056
same,IRF reporter,[2]; agonist: 3'3'-cGAMP 10 ug/mL,1.07 ± 0.17
same,IRF reporter,[2]; agonist: LPS 0.1 ug/mL,1.03 ± 0.043
same,IRF reporter,[2]; agonist: MPLA […],0.936 ± 0.061
same,viability score,[3],1 (active)
COc1ccc2[nH]c(S(=O)Cc3ncc(C)c(OC)c3C)nc2c1 (stereo not drawn),NF-kB reporter,[1]; [4],1.22 ± 0.23
same,NF-kB reporter,[1]; agonist: LPS 0.1 ug/mL,1.01 ± 0.26
same,NF-kB reporter,[1]; agonist: MPLA […],0.909 ± 0.065
same,IRF reporter,[2]; agonist: 3'3'-cGAMP 10 ug/mL,0.83 ± 0.028
same,IRF reporter,[2]; agonist: LPS 0.1 ug/mL,1.11 ± 0.27
same,IRF reporter,[2]; agonist: MPLA […],0.934 ± 0.074
same,viability score,[3],0.99 (active)
CN(C)CCOC(C)(c1ccccc1)c1ccccn1.O=C(O)CCC(=O)O (stereo not drawn),NF-kB reporter,[1]; [4],0.876 ± 0.12
same,NF-kB reporter,[1]; agonist: LPS 0.1 ug/mL,1.25 ± 0.39
same,NF-kB reporter,[1]; agonist: MPLA […],0.954 ± 0.067
same,IRF reporter,[2]; agonist: 3'3'-cGAMP 10 ug/mL,0.862 ± 0.029
same,IRF reporter,[2]; agonist: LPS 0.1 ug/mL,1.41 ± 0.33
same,IRF reporter,[2]; agonist: MPLA […],1.16 ± 0.15
same,viability score,[3],1 (active)
COc1ccc(N2CC(C(=O)NCc3ccccc3C(F)(F)F)CC2=O)cc1 (stereo not drawn),NF-kB reporter,[1]; [4],1 ± 0.11
same,NF-kB reporter,[1]; agonist: LPS 0.1 ug/mL,1.07 ± 0.085
same,NF-kB reporter,[1]; agonist: MPLA […],0.935 ± 0.041
same,IRF reporter,[2]; agonist: 3'3'-cGAMP 10 ug/mL,1.03 ± 0.051
same,IRF reporter,[2]; agonist: LPS 0.1 ug/mL,1.2 ± 0.1
same,IRF reporter,[2]; agonist: MPLA […],1.14 ± 0.29
same,viability score,[3],1 (active)
Clc1ccc(-c2nc(N3CCCCC3)nc3ccccc23)cc1,NF-kB reporter,[1]; [4],0.444 ± 0.033
same,NF-kB reporter,[1]; agonist: LPS 0.1 ug/mL,0.975 ± 0.051
same,NF-kB reporter,[1]; agonist: MPLA […],1.09 ± 0.041
same,IRF reporter,[2]; agonist: 3'3'-cGAMP 10 ug/mL,0.839 ± 0.047
same,IRF reporter,[2]; agonist: LPS 0.1 ug/mL,0.953 ± 0.073
same,IRF reporter,[2]; agonist: MPLA […],1.39 ± 0.12
same,viability score,[3],0.993 (active)
Br.O=S(=O)(c1ccc(-c2csc(Nc3ccc(Br)cc3)n2)cc1)N1CCOCC1,NF-kB reporter,[1]; [4],0.967 ± 0.084
same,NF-kB reporter,[1]; agonist: LPS 0.1 ug/mL,1.08 ± 0.091
same,NF-kB reporter,[1]; agonist: MPLA […],1.1 ± 0.046
same,IRF reporter,[2]; agonist: 3'3'-cGAMP 10 ug/mL,0.951 ± 0.17
same,IRF reporter,[2]; agonist: LPS 0.1 ug/mL,1.14 ± 0.049
same,IRF reporter,[2]; agonist: MPLA […],0.903 ± 0.059
same,viability score,[3],0.999 (active)
Nc1ncnc2c1nc(S)n2C1OC(CO)C(O)C1O (stereo not drawn),NF-kB reporter,[1]; [4],0.775 ± 0.061
same,NF-kB reporter,[1]; agonist: LPS 0.1 ug/mL,0.9 ± 0.082
same,NF-kB reporter,[1]; agonist: MPLA […],0.951 ± 0.11
same,IRF reporter,[2]; agonist: 3'3'-cGAMP 10 ug/mL,0.957 ± 0.051
same,IRF reporter,[2]; agonist: LPS 0.1 ug/mL,1.15 ± 0.067
same,IRF reporter,[2]; agonist: MPLA […],1.27 ± 0.14
same,viability score,[3],1.02 (active)
